# Compound activity (PubChem)
# D2 PAM-1 = positive allosteric modulators of human D2 dopamine receptor. P14416. DiscoveRx D2 beta-arrestin cells, luminescence, 90 min; 100% = 57 uM dopamine signal. potentiation, % (test concentration not listed). 0.23% of 360,000 active; in the data active = potentiation above about 50%; inconclusive = mostly about 30% to 49%
# Target sequence (P14416 whole entry, looked up): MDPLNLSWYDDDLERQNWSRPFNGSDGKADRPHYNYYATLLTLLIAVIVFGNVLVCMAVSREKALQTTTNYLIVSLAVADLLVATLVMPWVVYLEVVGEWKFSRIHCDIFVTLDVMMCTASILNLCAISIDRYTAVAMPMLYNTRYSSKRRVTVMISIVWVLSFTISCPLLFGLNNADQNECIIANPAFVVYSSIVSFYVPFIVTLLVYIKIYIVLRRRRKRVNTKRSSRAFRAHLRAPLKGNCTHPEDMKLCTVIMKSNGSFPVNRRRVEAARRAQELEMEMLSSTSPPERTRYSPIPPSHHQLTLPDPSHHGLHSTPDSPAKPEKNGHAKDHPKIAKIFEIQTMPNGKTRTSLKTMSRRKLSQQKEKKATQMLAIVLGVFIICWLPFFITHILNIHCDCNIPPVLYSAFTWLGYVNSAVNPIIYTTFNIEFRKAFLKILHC
#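 PathHunter D2 cells, attached overnight at 37 deg C, received compound in DMSO plus dopamine at EC20 (50 nM final) for 90 min at 37 deg C. Beta-arrestin recruitment was read as luminescence after 1 h with detection reagent at ambient temperature.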
# D2 antagonist = antagonizes the human D2 dopamine receptor; HEK293 TREx D2 cells, calcium flux, dopamine EC80; inhibition, % at 10 µM; 2% of 340,000 active; AID 485344; in the data active = inhibition above about 30%; inactive = below that, where a call was filed; also: 0% is about no effect
#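 Measurement of antagonist activity uses fluorescent calcium dye in inducible HEK293 T-REx D2 cells: 10 s baseline, compound addition with 180 s read, EC80 dopamine addition with a further 180 s read.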
# D2 ag-1 = D2 dopamine receptor (human) agonism; HEK293 T-REx D2 cells, calcium flux agonist mode; activation, % at 2 µM; 0.53% of 340,000 active;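 active = activation over 3 SD above normal in the single-dose calcium agonist read, cut at about 30% in these data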; also: 0% is about no effect
#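 In this primary screen, compounds producing a positive calcium signal within 180 s of addition to tetracycline-induced, force-coupled HEK293 Trex D2 cells are flagged; cells are dye-loaded with a no-wash calcium kit beforehand.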
# D2 PAM-2 = positive allosteric modulators of human D2 dopamine receptor; HEK293 T-REx D2, calcium flux, EC20 dopamine potentiation; P14416; 0.34% of 340,000 active; potentiation, % at 10 µM; AID 485347;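 active = potentiation over 3 SD above the plate norm, cut at about 30% in these data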; also: 0% is about no effect
#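 Tetracycline-induced HEK293 T-REx cells force-coupled to calcium signalling expressed D2; compounds were pin-added after a 10 s baseline, read kinetically 180 s, then an EC20 dopamine challenge followed with a further 180 s calcium read.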
# D2 ag-2 = activates the human D2 dopamine receptor. activation, % (no concentration beside the values). DiscoveRx PathHunter D2 beta-arrestin, luminescence, 90 min; 100% = 57 uM dopamine signal. 0.084% of 360,000 active; in the data active = activation above about 40%; inconclusive = between about 15% and that limit
#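 DiscoveRx PathHunter D2 beta-arrestin cells (2,100/well) attached overnight, then compound-stimulated 90 min at 37 C in HBSS/10 mM HEPES/0.1% Tween-20 buffer; beta-galactosidase complementation read by luminescence after 1 h at ambient temperature. Dopamine 57 uM final (EC100) as control.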
# * marks the source's active call; other numbers are inactive results; ? = inconclusive; nt = no result shown. In the library only some 2.4% were active in any assay of this set; here they are far more common.
SMILES,D2 PAM-1,D2 antagonist,D2 ag-1,D2 PAM-2,D2 ag-2
CCN(c1ccccc1)S(=O)(=O)c1ccc(Cl)c(NC(=O)CN2CCCCCC2)c1,-5,1,1,-10,2
COc1ccc(CCN(C)CC(O)COc2ccc(C(C)=O)cc2OC)cc1OC (stereo not drawn),-8,36*,0,2,-2
CC(C)C(=O)N(c1cc2sc(=O)oc2c2ccccc12)S(=O)(=O)c1cccs1,75*,-12,1,-7,?
CN(Cc1ccccc1)C(=O)C(=O)Nc1ccc2nc3n(c(=O)c2c1)CCCCC3,nt,nt,0,2,nt
CCOc1ccc(OCC(=O)OCc2csc(CC(=O)Nc3ccccc3C)n2)cc1,6,7,1,42*,1
Cc1ccc(C(C)C)c(OCCCNCc2cccnc2)c1,-23,10,-1,-12,-3
CCCCS(=O)CC(CS(=O)CCCC)OC(=O)c1ccccc1 (stereo not drawn),-9,0,0,-6,-3
CC(=O)Nc1ccc(NC(=O)c2oc3ccc4c(c3c2C)C(=O)CC(C)(C)O4)cc1,nt,nt,0,-12,nt
CCn1cc(C(=O)NCc2ccc(Cl)cc2)c(=O)c2cc(S(=O)(=O)N(C)C)ccc21,0,32*,-1,0,-5
O=C(CN(c1cccc(Br)c1)S(=O)(=O)c1ccccc1)N1CCc2ccccc2C1,nt,nt,-3,5,nt
OC(COc1ccc2cc(Br)ccc2c1)CN1CCN(c2ccccn2)CC1 (stereo not drawn),?,-4,-2,26,41*
COc1ccc(NC(=O)CCCc2nc(-c3ccco3)no2)c(OC)c1,nt,nt,3,nt,nt
COc1ccc(OC)c(NCc2cccn2-c2nnc(N3CCC(C)CC3)s2)c1,nt,nt,0,7,nt
CN(Cc1ccc(F)cc1)C(=O)c1cc(COc2ccc(-n3cncn3)cc2)on1,67*,-10,0,2,2
COc1cc(C(=O)NCCC(=O)NC(C)CCc2ccccc2)cc(OC)c1OC (stereo not drawn),-2,-8,0,33*,-4
COc1ccc(Cn2c(SCc3ccc(C(=O)NC4CCCCC4)cc3)nc3ccncc32)cc1,nt,nt,-1,-4,nt
CC(=O)NC1=NN(C(C)=O)C(C)(CS(=O)(=O)c2ccc3ccccc3c2)S1 (stereo not drawn),-25,39*,0,4,-2
CC(C)c1ccc(NC(=O)CN2CCN(c3ccccn3)CC2)cc1,-9,0,15,-11,14
CCc1nnc(NC(=O)c2ccc(S(=O)(=O)N3CCCC(C)C3)cc2)s1 (stereo not drawn),-3,0,-1,35*,-2
CCc1cccc(NC(=O)COC(=O)/C=C/c2cccs2)c1,-6,31*,0,-7,-4
COC(=O)NCC(c1cccnc1)N1CCOCC1 (stereo not drawn),-10,25,0,-1,-6
CCc1ccc(N2CCn3c2nc2c3c(=O)n(Cc3cccc(C)c3)c(=O)n2C)cc1,nt,nt,0,4,nt
COc1ccc(-c2nnc(NC(=O)c3ccccc3C)o2)cc1,-2,51*,-1,-1,-3
CCN1CCN(CCNC(=O)c2ccc3c(c2)N(Cc2ccc(F)cc2)C(=O)c2ccccc2S3=O)CC1 (stereo not drawn),-40,55*,1,-20,-2
CC(C)Oc1ccc(CNC(=O)c2ccc3c(c2)N(C)CCS3)cc1,-16,47*,2,-19,-1
SMILES,D2 PAM-1,D2 antagonist,D2 ag-1,D2 PAM-2,D2 ag-2
COC(=O)c1ccccc1NC(=O)CCS(=O)(=O)c1nc(-c2ccc3c(c2)OCO3)cc(C(F)(F)F)n1,nt,nt,nt,20,nt
Oc1ccc(/C=N/N2CCOCC2)c(O)c1O,54*,nt,nt,-3,?
COc1ccc(/C=N/NC(=O)COc2cccc3ccccc23)c(C(=O)O)c1OC,2,-21,0,40*,0
Cc1cc(C)n(CCCNC(=O)C(C)(C)Oc2ccc(Cl)cc2)n1,-13,31*,0,6,0
Nc1nn(S(=O)(=O)c2ccccc2)cc1-c1ccc([N+](=O)[O-])cc1,74*,-4,0,10,?
COc1ccc(OC)c(-c2noc(N3CCN(c4cccc(C(F)(F)F)c4)CC3)n2)c1,nt,nt,3,nt,nt
O=C(NCc1ccc2c(c1)CCN2C(=O)c1ccncc1)c1ccccc1Cl,nt,nt,0,11,nt
CCc1ccc(NC(=O)C2CCN(S(=O)(=O)c3c(C)noc3/C=C/c3cccs3)CC2)cc1,nt,nt,1,-9,nt
O=C(O)/C=C/c1ccc(-c2cccc(C(F)(F)F)c2)o1,1,-5,-1,43*,-4
CCc1nnc(NC(=O)c2ccc(S(=O)(=O)N3CCCC3)cc2)s1,-6,-24,0,-1,-2
O=C(NC1CC2CCCC(C1)N2Cc1ccccc1)C1CCCCC1 (stereo not drawn),-19,22,0,-23,1
COc1ccc(Cl)cc1NC(=O)CN(C)C(=O)CCNC(=O)c1ccccc1OC,-22,31*,0,-10,-2
O=C(NC1CCN(C(=O)NCc2ccccc2)CC1)c1cccc(F)c1,-3,2,1,nt,-3
CCCCC(=O)Nc1nnc(S(=O)(=O)N(CC)c2ccc(OC)cc2)s1,-2,9,0,-6,6
COc1ccc([C@H]2CC(=O)C=C(c3cccc(CO)c3)C2)cc1OC,-3,6,1,-4,1
COCCN1CSC(=S)N(Cc2ccco2)C1,-9,-7,0,-6,-1
O=C1CCN(Cc2ccccc2)CCN1[C@H](COc1ccccc1)Cc1ccccc1,-5,-3,7,6,8
Cc1ccc(CCNC(=O)c2sc3nc4n(c(=O)c3c2C)CCCC4)cc1,nt,nt,-1,8,nt
O=C1CC(c2ccc(Cl)cc2)CC(O)=C1C=NCCN1CCNCC1 (stereo not drawn),nt,53*,1,1,nt
COc1ccccc1C(=O)N1CCC(N2CCN(c3ccccc3OC)CC2)CC1,-21,38*,9,-28,0
Cc1ccc([N+](=O)[O-])c(OCCCN2CCC(Cc3ccccc3)CC2)c1,-8,nt,nt,nt,2
COc1ccc(C(C)=O)cc1CC(=O)NCCCn1ccnc1,-2,-2,1,34*,1
CCn1c(SCC(N)=O)nc2ccccc2c1=O,-10,37*,0,3,0
O=C(N/N=C/c1cccnc1)c1cccc(Cl)c1,-9,35*,2,-3,1
N/C(COc1ccc(Cl)cc1Cl)=N\O,-17,-7,1,32*,-4
CC(=O)c1ccc(NC(=O)C2CCN(c3nnc(C)c4c(C)n(-c5ccccc5)nc34)CC2)cc1,nt,nt,0,-4,nt
Cc1oc2ccc(O)cc2c1C(=O)c1ccc([N+](=O)[O-])cc1,54*,-3,0,1,7
COc1ccc(OC)c(NC(=O)CSC2=Nc3ccccc3C3=NC(CC(=O)NCc4ccc5c(c4)OCO5)C(=O)N23)c1 (stereo not drawn),nt,nt,0,9,nt
Cc1csc2nc(COC(=O)c3cccc(NC(=O)c4cccc(Cl)c4)c3)cc(=O)n12,nt,nt,1,-1,nt
CC1(C)CC(n2c(NCCO)nc3c(c2=O)C2(CCCC2)Cc2ccccc2-3)CCO1 (stereo not drawn),-2,-13,1,34*,-1
